This is part of a sample that, as a whole, favours compounds with a hit. Of some 83,000 tested, about 20% had one in any assay.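 Plates (96-well) were seeded with cells, treated with compound at one concentration, and incubated for 48 hours before percent growth was determined.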 A number with no mark means an inactive call. The source made the active and inactive calls.
Each compound was assayed on NCI-H322M lung (assay: NCI-60 one-dose screen, 48 h (100 = growth as untreated, 0 = no growth, -100 = all killed)). Conditions: 10 µM unless noted.
Experimental: Growth inhibition of the NCI-H322M human Non-Small Cell Lung tumor cell line is measured as a screen for anti-cancer activity. Cells are grown in 96 well plates and exposed to the test compound for 48 hours. Compounds are tested at a single concentration, which is 10^-5 M for most compounds. The reported endpoint is percent growth (GI% or GIPRCNT), where numbers from 0 - 100% represent growth inhibition, and numbers from -100% - 0 represent cell death. For example, a value of 40 represents 60% growth inhibition. A value of 0 means no net growth occurred over the course of the experiment. A value of -40 indicates 40% of cells at the beginning of the experiment died by the end of the experiment. A value of -100 means all cells are dead at the end of the experiment.
NCI-60 Human Tumor Cell Lines Screen was performed using the standard one-dose NCI protocol, which is described in more detail at https://dtp.cancer.gov/discovery_development/nci-60/default.htm.
Compounds with GIPRCNT values below 10 were considered active. Activity score was based on GIPRCNT using the following formula: […]
Score is 0 for GIPRCNT values of 100 or above, 50 for GIPRCNT values of 0, and 100 for GIPRCNT values of -100.

Row | SMILES | growth
1 | O=C(Nc1ccc(N2CCNCC2)cc1)c1[nH]ncc1Nc1ncnc2sc3c(c12)CCC3 | -33.2% (active)
2 | O=S(=O)(Nc1ncccn1)c1ccc(NC2Nc3nc4ccccc4nc3S2)cc1 (stereo not given) | 97.7%
3 | O=C(/C=C/c1ccc(Cl)cc1)c1ccc(Nc2nc(NCCO)nc(Nc3ccc(Cl)cc3)n2)cc1 | 86.7%
4 | N[C@@H](CC/[N+]([O-])=N/O)C(=O)O | 103%
5 | NCCOc1ccccc1/C=C1\c2ccccc2-c2ccc([N+](=O)[O-])cc21 | 51.1%
6 | CN1CCN(Cc2ccc(NC(=O)c3[nH]ncc3Nc3cc(OC4CCCC4)ncn3)cc2)CC1 | 45.9%
7 | CCOC(=O)c1c2c(c(C)n1Cc1ccc(OC)cc1)-c1oncc1CC2 | 78.5%
8 | O=C(O)CCC(=O)c1ccc(C2CCCCCC2)cc1 | 97.5%
9 | CC[C@]1(O)C[C@@H]2CN(CCc3c([nH]c4ccccc34)[C@@](C(=O)OC)(c3cc4c(cc3OC)N(C)[C@H]3[C@@](O)(C(=O)OC)[C@H](OC(C)=O)[C@]5(CC)C=CCN6CC[C@]43[C@@H]65)C2)C1 | 39.9%
10 | Nc1nc2c(ncn2[C@@H]2O[C@H](CS)[C@@H](O)[C@H]2O)c(=O)[nH]1 | 93.3%
11 | COc1cccc(C2=NN3C(C2)c2ccccc2OC3c2ccc(/C=C3\SC(=O)NC3=O)cc2)c1 (stereo not given) | 97.8%
12 | COc1ccc(C2c3ccc4ccccc4c3Oc3ncn(CCCn4ccnc4)c(=N)c32)cc1OC (stereo not given) | 49.8%
13 | CCOC(=O)c1c2c(n3cccc(Cl)c13)C(=O)c1ncccc1C2=O | 26.5%
14 | CN1C(=O)N(C)C2Nn3c(s/c(=C\c4ccc(Cl)cc4Cl)c3=O)=NC21 (stereo not given) | 78.7%
15 | O=C(Nc1ccc(Cl)cc1)N1CCN(c2ccc3nncn3n2)CC1 | 29.8%
16 | COc1ccc(Br)c(/C=C2\SC(=Nc3ccc(O)cc3)NC2=O)c1 | 99.8%
17 | O=C(Nc1ccccc1O)c1ccc(Oc2cccc(C(=O)Nc3ccccc3O)c2)cc1 | 25.9%
18 | COc1cc(/C=C2\CN(C)C/C(=C\c3cc(CN4CCOCC4)c(O)c(OC)c3)C2=O)cc(CN2CCOCC2)c1O | 67.5%
19 | COc1cccc(/C(C#N)=C/c2nc3c(N4CCOCC4)nc(Cl)nc3n2C)c1 | 63.4%
20 | Cc1ccccc1CNC(=O)C1CN(c2ccc(Cl)cc2)N(c2ccc(Cl)cc2)C1=O (stereo not given) | 89.1%

Row | SMILES | growth
21 | COc1ccc(CCN2CCC(CN(C)Cc3cnn(-c4ccccc4)c3)CC2)cc1 | 46.4%
22 | O=C(CCc1nnc2sc(COc3ccccc3)nn12)c1nc2ncccc2[nH]1 | 91.9%
23 | O=C(/C=C/c1ccccn1)c1ccc(OCc2nnc(-c3ccc(Cl)cc3)o2)cc1 | 52.7%
24 | O=c1oc2ccc(Br)cc2c(=O)n1-c1ccc(Br)cc1F | 2.56% (active)
25 | CCOc1cc2c(cc1OCC)C(c1cc(C)c(O)c(C)c1)NCC2 (stereo not given) | 92.2%
26 | COc1cc(CNC(=O)c2ccsc2Nc2ccnc(C(F)(F)F)c2)ccc1O | 95.3%
27 | O=C(NC1C(O)OC(CO)C(O)C1O)NS(=O)(=O)c1ccc(Cl)cc1 (stereo not given) | 99.5%
28 | O=c1c2cc(F)cc(Cl)c2sc2c(Cl)nc3ccccc3c12 | 97.8%
29 | Nc1nc(-c2ccccc2Br)nn1-c1nc2ccccc2s1 | 105%
30 | c1ccc(-c2ccc(-c3nc4ccccc4[nH]3)cc2)cc1 | 98.9%
31 | CCCCC1COc2cccc3c2N1C=C/C3=C\C(=O)N(C)c1ccccc1 (stereo not given) | 89.2%
32 | O=S(=O)(c1ccc(NC(=S)NC23CC4CC(CC(C4)C2)C3)cc1)N1CCCCC1 | 102%
33 | O=c1c2cc(F)ccc2sc2c(NCCCNCCO)nc3ccc(Cl)cc3c12 | 79.2%
34 | Cc1nc2ccccc2c(/C=C/c2ccccc2)c1C(=O)/C=C/c1ccc(Cl)cc1 | 50%
35 | Cn1c(=O)n(C)c2cc(CNCCNc3ccnc4cc(Cl)ccc34)ccc21 | 95.4%
36 | O=c1c2cccc(F)c2sc2c(N3CCNCC3)nc3ccccc3c12 | 37.9%
37 | CCn1c(Cc2ccccc2Nc2c(Cl)cccc2Cl)nnc1SCC(=O)NN1C(=O)/C(=C/c2cccc(OC)c2OC)SC1=S | 99%
38 | CCN1C(=O)N(CC)C2C1NN=c1s/c(=C3\C(=O)N(C(C)C)c4ccccc43)c(=O)n12 (stereo not given) | 52.6%
39 | Cc1ccc(Cc2cnc(NC(=O)CN3C(=O)/C(=C\c4ccccc4)SC3=S)s2)cc1 | 109%
40 | COc1cc(NC(=O)CCSc2nc3ccccc3c(=O)n2CCc2ccccn2)cc(OC)c1OC | 88.8%

From PubChem BioAssay (NCI)
